Compounds without any hit were thinned out: in the full panel of roughly 83,000, 20% have a hit.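 Cells were grown in 96-well plates and exposed to the test compound at a single concentration for 48 hours; results are reported as percent growth, with values below 10 considered active.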 Values without a mark were called inactive. Calls of active or inactive are those of the source.
Tests used:
Test in all cases: NCI-60 one-dose screen, 48 h (100 = growth as untreated, 0 = no growth, -100 = all killed)
Conditions in all cases: 10 µM unless noted
NCI-H23 lung = test system: NCI-H23 lung
NCI-H226 lung = test system: NCI-H226 lung
NCI-H322M lung = test system: NCI-H322M lung
HOP-62 NSCLC = test system: HOP-62 NSCLC
NCI-H460 lung = test system: NCI-H460 lung
HOP-92 NSCLC = test system: HOP-92 NSCLC
NCI-H522 lung = test system: NCI-H522 lung
A549/ATCC NSCLC = test system: A549/ATCC NSCLC
786-0 renal = test system: 786-0 renal
COLO 205 colon = test system: COLO 205 colon
DU-145 prostate = test system: DU-145 prostate
K-562 leukemia = test system: K-562 leukemia
MALME-3M melanoma = test system: MALME-3M melanoma
MDA-MB-231 breast = test system: MDA-MB-231 breast
RXF 393 renal = test system: RXF 393 renal
SF-268 CNS = test system: SF-268 CNS
SF-295 CNS = test system: SF-295 CNS
SF-539 CNS = test system: SF-539 CNS
UACC-257 melanoma = test system: UACC-257 melanoma
M14 melanoma = test system: M14 melanoma

Row | Compound | growth (NCI-H23 lung) | growth (NCI-H226 lung) | growth (NCI-H322M lung) | growth (HOP-62 NSCLC) | growth (NCI-H460 lung) | growth (HOP-92 NSCLC) | growth (NCI-H522 lung) | growth (A549/ATCC NSCLC) | growth (786-0 renal) | growth (COLO 205 colon) | growth (DU-145 prostate) | growth (K-562 leukemia) | growth (MALME-3M melanoma) | growth (MDA-MB-231 breast) | growth (RXF 393 renal) | growth (SF-268 CNS) | growth (SF-295 CNS) | growth (SF-539 CNS) | growth (UACC-257 melanoma) | growth (M14 melanoma)
1 | Fc1cccc(Oc2ccc(Nc3ncnc4ccc(OCCCN5CCOCC5)cc34)cc2Cl)c1 | 73.5% | 88.1% | 37.7% | 82.5% | 42.5% | 54.3% | 43.8% | 48.3% | 51.9% | 79.4% | 52.5% | 3.55% (active) | 24.6% | 61.4% | 55.5% | 54.4% | 82.7% | 88.1% | 12.5% | -44% (active)
2 | COc1ccc(C(=O)Nc2cccc(-c3cc(=O)c4c(OC)c(OC)c(OC)cc4o3)c2)cc1 | 57.5% | 69.9% | 55.1% | 72.5% | 42.1% | 6.67% (active) | 44.5% | 64.7% | 55% | 73.1% | 56.5% | 20.6% | 53.4% | 57.2% | 53.6% | 58.4% | 59.6% | 66.3% | 105% | 68%
3 | CC(C)c1ccc(-n2c(=S)[nH]c3sc4cc(O)ccc4c3c2=O)cc1 | 98.6% | 92.5% | 90.4% | 102% | 101% | 80.2% | 99.9% | 106% | 103% | 102% | 104% | 107% | 87.1% | 95.4% | 91.2% | 99.4% | 103% | 93.6% | 111% | 94.6%
4 | COc1ccc(C/C(C)=C(/c2ccc(OCCN(C)C)cc2)c2ccc(OC(=O)NCc3ccccc3)cc2)cc1 | 83.1% | 97.7% | 80.8% | 83.3% | 22.9% | 38.2% | 50.4% | 55% | 61.1% | 20.4% | 81.1% | -29.2% (active) | 88.5% | 57.9% | 60.3% | 72.9% | 88% | 88.9% | 75.8% | 25.1%
5 | O=C1Nc2ccccc2/C1=C/c1cccn1CCCCn1c2ccccc2c(=O)c2ccccc21 | 77.4% | 75.2% | 101% | 77.4% | 93.7% | 59.5% | 68.4% | 86.3% | 97% | 69.8% | 94.2% | 59.5% | 91.9% | 64.7% | 88.1% | 83.1% | 101% | 93% | 105% | 85.1%
6 | CCOC(=O)c1c(NC(=O)c2ccc(Cl)cc2)sc2c(CN(C)C)c(O)ccc12 | 88% | 96.1% | 61.3% | 84.6% | 71.3% | 1.75% (active) | 76.5% | 69.6% | 69.8% | 5.48% (active) | 82% | 8.81% (active) | 51.6% | 56.4% | 64.2% | 78.5% | 83.5% | 56.7% | 2.24% (active) | -18.4% (active)
7 | NC(=O)c1cccc(-n2ccc3cc(NC(=O)c4ccc(N5CCOCC5)c(C(F)(F)F)c4)ccc32)n1 | 77.5% | 66.3% | 57.1% | 44.5% | 43.8% | 66.8% | 58.9% | 42.7% | 19.1% | 34.4% | 60.8% | 36.6% | 65.4% | 49.6% | -21.1% (active) | 66.8% | -52.1% (active) | -15.4% (active) | 74.6% | 66.5%
8 | Cc1ccc2c(Cn3cc(CSc4nc5ccccc5o4)nn3)cc(=O)oc2c1 | 96.1% | 110% | 104% | 105% | 110% | 110% | 97.6% | 105% | 105% | 111% | 111% | 98.4% | 104% | 106% | 98.6% | 103% | 110% | 101% | 104% | 114%
9 | CC1(C)COB(OCC(C)(C)COB2OCC(C)(C)CO2)OC1 | 101% | 100% | 92.2% | 108% | 107% | 87.9% | 106% | 100% | 104% | 109% | 103% | 106% | 93.8% | 112% | 123% | 100% | 97.4% | 98.3% | 98.6% | 105%
10 | O=C(NCCNc1nccc(Nc2ccc(S(=O)(=O)Nc3ccccn3)cc2)n1)c1cccc([N+](=O)[O-])c1 | 97.4% | 98.7% | 106% | 99.2% | 104% | 102% | 82% | 94.8% | 98% | 110% | 109% | 92.9% | 108% | 118% | 108% | 104% | 103% | 102% | 95.3% | 101%
11 | Cc1cc(=O)oc2cc(OCc3nn4c(Nc5nc6ccccc6s5)c(-c5ccccc5)nc4s3)ccc12 | 83.3% | 92.2% | 90.7% | 90.2% | 83.8% | 77.1% | 76.6% | 94.4% | 103% | 104% | 97.7% | -59.3% (active) | 93.7% | 83.1% | 102% | 86.1% | 90.2% | 96.1% | 93.9% | 100%
12 | O=C(c1nn(-c2ccccc2)c2c1CC(NCc1ccc(F)cc1)CC2)N1CCCCC1 (stereo not given) | 95.3% | 103% | 98.2% | 114% | 117% | 92.5% | 89.3% | 103% | 96.4% | 108% | 108% | 91% | 102% | 110% | 107% | 93% | 102% | 106% | 101% | 95.3%
13 | COc1cc2c(cc1OCCCN1CCN(CCCOc3cc4c(cc3OC)C(=O)N3CCC[C@H]3C=N4)CC1)C=CC(C)(C)O2 | -58.5% (active) | -70.3% (active) | -80.7% (active) | -50.9% (active) | -94.8% (active) | -29.6% (active) | -80.5% (active) | -79.2% (active) | -97.1% (active) | -76.8% (active) | -100% (active) | -35.8% (active) | -89.1% (active) | -81.9% (active) | -92% (active) | -91.9% (active) | -59.2% (active) | -100% (active) | -62.4% (active) | -74.2% (active)
14 | CCOC(=O)C#Cc1c(C(=O)OCC)nnn1Cc1ccc([N+](=O)[O-])cc1 | 86.2% | 70.4% | 100% | 113% | 98.7% | 40.6% | -33.4% (active) | 96.1% | 65.6% | -22.2% (active) | 10.4% | 4.56% (active) | 53.8% | 83.1% | -58.4% (active) | 87.4% | 99.8% | 47.3% | 42% | 43.8%
